Test results: PubChem BioAssay (Tox21)
Values joined by “and” are separate entries in the source; they are usually repeats but may differ in a detail not shown here. Equal entries are not always repeated. Records with an inconclusive call do not appear. Some compounds were tested as several samples or in several runs, with calls that do not always agree. Active and inactive are the calls of the source. Unless noted, calls come from the whole dose curve; as a rule, active = well fitted curve in the direction sought with a large enough effect in the repeat runs; inconclusive = weak or mixed curves; inactive = no such curve, though single readings can be large; an effect the other way counts as inactive or inconclusive.

Assays:
[1] = target: Retinoic acid receptor RXR-alpha (Homo sapiens) (UniProt P19793); assay: qHTS assay to identify small molecule agonists of the RXR signaling pathway (AID 1159527; calls by dose curve; note: nearly all actives have a fitted effect of over 35% in size)
Sequence of Retinoic acid receptor RXR-alpha (Homo sapiens) (P19793 whole entry, looked up): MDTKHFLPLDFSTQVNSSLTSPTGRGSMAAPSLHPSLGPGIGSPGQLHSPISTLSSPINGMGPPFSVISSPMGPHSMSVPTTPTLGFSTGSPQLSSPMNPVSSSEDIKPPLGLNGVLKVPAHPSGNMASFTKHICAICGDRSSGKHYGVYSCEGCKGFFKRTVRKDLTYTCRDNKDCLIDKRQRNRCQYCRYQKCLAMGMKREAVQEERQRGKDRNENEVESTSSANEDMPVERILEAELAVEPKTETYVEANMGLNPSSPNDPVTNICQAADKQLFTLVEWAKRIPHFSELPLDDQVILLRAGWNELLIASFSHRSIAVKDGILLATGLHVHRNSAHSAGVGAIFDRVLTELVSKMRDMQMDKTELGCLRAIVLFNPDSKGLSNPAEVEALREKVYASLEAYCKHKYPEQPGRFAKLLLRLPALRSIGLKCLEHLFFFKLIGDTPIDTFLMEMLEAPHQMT
Method in brief: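 Agonist mode; 9-cis retinoic acid positive control. HEK 293T UAS-bla reporter cells, 2% charcoal-stripped FBS, 16 hr compound exposure at 37 C/5% CO2. LiveBLAzer B/G FRET substrate 2 hr RT; ex 405, em 460/530 nm.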

[2] = qHTS assay to identify small molecule agonists of the RXR signaling pathway - cell viability counter screen (AID 1159529); note: series mostly up to about 77 µM; nearly all actives have a fitted effect of over 50% in size
Method in brief: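 Luminescence from CellTiter-Glo (30 min, RT) measured viability in the same wells as the beta-lactamase reporter readout. Cells: GeneBLAzer RXR-alpha HEK 293T, 2% charcoal-stripped FBS. Compound exposure 16 hr, 37 C.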

[3] = qHTS assay to identify small molecule antagonists of the retinoid acid receptor (RAR) signaling pathway - cell viability counter screen (AID 1159551); note: nearly all actives have a fitted effect of over 35% in size
Method in brief: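 In this counter screen, the RARE-luciferase line C3RL4 was exposed for 6 h at 37 C and 5% CO2 to compounds with retinol at 1 uM final. Cellular ATP, read by luminescence, served as the viability measure.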

[4] = qHTS assay to identify small molecule antagonists of the retinoic acid receptor (RAR) signaling pathway (AID 1159552; note: nearly all actives have a fitted effect of over 50% in size)
Method in brief: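 Luminescence from a RARE luciferase reporter in C3RL4 cells served as read-out. Cells received compounds together with 1 uM final retinol and incubated 6 hr at 37 C before detection reagent was added for 30 min at room temperature.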

[5] = qHTS assay to identify small molecule agonists of the retinoic acid receptor (RAR) signaling pathway (AID 1159553); note: potency is the fitted concentration of half-maximal effect
Method in brief: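 In this cell-based screen, 1,000 C3RL4 cells per well were cultured overnight, dosed with test chemicals in DMSO for 6 hr, and assessed for RARE luciferase luminescence.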

[6] = qHTS assay to identify small molecule antagonists of the estrogen related receptor (ERR) signaling pathway from Tox21 library - cell viability counter screen (AID 1224834); note: nearly all actives have a fitted effect of over 30% in size; note: potency is the fitted concentration of half-maximal effect
Method in brief: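 Counter screen run in ERR cells (2,000 cells/well): cells pre-incubated 6 h, then treated with compounds for 17.5 h at 37 C. Fluorescence was read 30 min after CellTiter-Fluor addition.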

[7] = target: Luciferin 4-monooxygenase (Photinus pyralis) (UniProt P08659); assay: qHTS assay to identify small molecule inhibitors of firefly luciferase (AID 1224835); note: nearly all actives have a fitted effect of over 25% in size; note: potency is the fitted concentration of half-maximal effect
Sequence of Luciferin 4-monooxygenase (Photinus pyralis) (P08659 whole entry, looked up): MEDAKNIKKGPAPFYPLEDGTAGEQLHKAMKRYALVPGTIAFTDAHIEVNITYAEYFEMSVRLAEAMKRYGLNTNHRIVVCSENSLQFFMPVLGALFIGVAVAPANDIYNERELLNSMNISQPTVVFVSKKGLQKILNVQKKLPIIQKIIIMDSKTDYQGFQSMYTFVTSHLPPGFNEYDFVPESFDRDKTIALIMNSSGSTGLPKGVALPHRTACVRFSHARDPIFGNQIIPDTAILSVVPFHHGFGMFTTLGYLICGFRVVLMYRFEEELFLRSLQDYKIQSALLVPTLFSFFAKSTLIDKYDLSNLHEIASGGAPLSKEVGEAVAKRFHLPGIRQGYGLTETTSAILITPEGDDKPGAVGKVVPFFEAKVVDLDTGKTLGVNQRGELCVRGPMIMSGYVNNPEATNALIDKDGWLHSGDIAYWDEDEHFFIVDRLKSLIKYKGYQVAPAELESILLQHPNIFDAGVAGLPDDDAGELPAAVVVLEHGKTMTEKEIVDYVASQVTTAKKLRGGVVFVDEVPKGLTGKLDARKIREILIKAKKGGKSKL
Method in brief: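 Quantitative HTS format; KM concentrations of both substrates. Purified P. pyralis FLuc activity quantified from luminescence images.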

[8] = qHTS assay to identify small molecule agonists of the constitutive androstane receptor (CAR) signaling pathway - cell viability counter screen (AID 1224836); note: series mostly up to about 92 µM; nearly all actives have a fitted effect of over 45% in size
Method in brief: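 Viability read-out: CellTiter-Fluor fluorescence after 23 h compound exposure at 37 C/5% CO2 in double-stable HepG2-CYP2B6-hCAR cells, with PK11195 present at 0.75 uM final; compounds tested in 15-point titration.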

[9] = qHTS assay to identify small molecule antagonists of the constitutive androstane receptor (CAR) signaling pathway - cell viability counter screen (AID 1224837); note: series mostly up to about 92 µM; nearly all actives have a fitted effect of over 45% in size
Method in brief: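 CITCO at 50 nM final was added alongside compounds (15 concentrations) to double-stable hCAR/CYP2B6-2.2kb HepG2 cells. Following 23 hr at 37 C, cell viability was quantified by CellTiter-Fluor fluorescence intensity.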

[10] = target: Nuclear receptor subfamily 1 group I member 3 (Homo sapiens) (UniProt Q14994); assay: qHTS assay to identify small molecule antagonists of the constitutive androstane receptor (CAR) signaling pathway (AID 1224838); note: nearly all actives have a fitted effect of over 40% in size
Sequence of Nuclear receptor subfamily 1 group I member 3 (Homo sapiens) (Q14994 whole entry, looked up): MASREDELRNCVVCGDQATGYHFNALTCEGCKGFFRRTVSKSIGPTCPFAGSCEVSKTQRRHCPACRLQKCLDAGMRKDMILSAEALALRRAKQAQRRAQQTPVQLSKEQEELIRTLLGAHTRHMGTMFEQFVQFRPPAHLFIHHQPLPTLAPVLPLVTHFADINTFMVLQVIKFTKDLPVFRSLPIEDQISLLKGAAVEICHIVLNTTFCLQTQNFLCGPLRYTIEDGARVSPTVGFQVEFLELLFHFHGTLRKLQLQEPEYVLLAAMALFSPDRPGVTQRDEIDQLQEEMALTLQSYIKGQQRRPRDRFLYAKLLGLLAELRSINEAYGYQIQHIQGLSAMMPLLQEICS
Method in brief: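 Inhibition of CITCO-driven (50 nM final) CYP2B6 reporter expression is measured in HepG2 cells stably carrying hCAR. Fifteen compound concentrations are applied for 24 h at 37 C, followed by luciferase luminescence.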

[11] = target: Nuclear receptor subfamily 1 group I member 3 (Homo sapiens) (UniProt Q14994); assay: qHTS assay to identify small molecule agonists of the constitutive androstane receptor (CAR) signaling pathway (AID 1224839); note: nearly all actives have a fitted effect of over 15% in size; note: potency is the fitted concentration of half-maximal effect
Method in brief: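 Luminescence read-out (ONE-Glo, 30 min, room temperature) from double-stable HepG2-CYP2B6-hCAR cells exposed 24 h to 15-point compound series in presence of 0.75 uM PK11195 final.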

[12] = qHTS assay to identify small molecule antagonists of the estrogen related receptor signaling pathway with the pleiotropic PPARgamma coactivator (PGC) from Tox21 10K library - cell viability counter screen (AID 1224840; active = well fitted cell-killing curve with a large enough effect in the repeat runs, not every such curve was filed as active; note: nearly all actives have a fitted effect of over 40% in size)
Method in brief: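 Readout: fluorescence intensity from CellTiter-Fluor after 30 min at 37 C/5% CO2. Preceded by 17.5 h treatment of PGC/ERR cells with DMSO-dissolved compounds, added 6 h post-seeding.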

[13] = qHTS assay to identify small molecule antagonists of the estrogen related receptor signaling pathway with the pleiotropic PPARgamma coactivator (PGC) from Tox21 10K library (AID 1224841; call rule not given here; note: series mostly up to about 92 µM; actives are mostly falling curves and most rising ones were filed inactive; nearly all actives have a fitted effect of over 50% in size)
Method in brief: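 One-Glo luminescence, measured after half an hour at room temperature, quantified reporter output of PGC/ERR cells. These had been plated at 2,000 per well, incubated 6 h, dosed with compounds in DMSO, then kept 18 h at 37 C.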

[14] = qHTS assay to identify small molecule agonists of the estrogen related receptor signaling pathway with the pleiotropic PPARgamma coactivator (PGC) from Tox21 10K library (AID 1224842); note: nearly all actives have a fitted effect of over 15% in size
Method in brief: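 PGC/ERR reporter cells (NTP line) were seeded 2,000 per well, rested 6 h at 37 C/5% CO2, then pin-dosed with compounds in DMSO for 18 h at 37 C; luciferase read by One-Glo luminescence after 30 min at room temperature.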

[15] = qHTS assay to identify small molecule antagonists of the estrogen related receptor (ERR) signaling pathway - cell viability counter screen (AID 1224818); note: series mostly up to about 46 µM
Method in brief: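 Viability of ERR cells, CellTiter-Fluor fluorescence; 17.5 h compound exposure at 37 C, DMSO vehicle; 30 min reagent incubation at 37 C/5% CO2.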

[16] = qHTS assay to identify small molecule antagonists of the estrogen related receptor signaling pathway with the pleiotropic PPARgamma coactivator (PGC) cell viability counter screen (AID 1224822; note: series mostly up to about 46 µM)
Method in brief: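 17.5 h compound treatment of PGC/ERR cells at 37 C; readout CellTiter-Fluor fluorescence; run alongside the PGC/ERR antagonist screen to flag cytotoxic compounds.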

[17] = qHTS assay to identify small molecule agonists of the estrogen related receptor (ERR) signaling pathway (AID 1224820); note: potency is the fitted concentration of half-maximal effect
Method in brief: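 Luminescence readout (One-Glo, 30 min RT) from NTP-supplied ERR cell line exposed to compounds for 18 h at 37 C. Cells seeded 2,000 per well and pre-incubated 6 h before pin-tool compound transfer.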

[18] = test system: estrogen-related receptor alpha (ERRalpha) with PGC-1alpha coactivator, human; assay: qHTS assay to identify small molecule antagonists of the estrogen related receptor signaling pathway with the pleiotropic PPARgamma coactivator (PGC) (AID 1224821; calls by dose curve;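 note: series mostly up to about 46 µM; lower luminescence signal means antagonism of PGC/ERR signalling; nearly all actives have a fitted effect of over 50% in size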)
Method in brief: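 PGC/ERR reporter cells; 6 h pre-incubation 37 C/5% CO2; pin-tool compound in DMSO, 18 h 37 C; One-Glo added, 30 min RT; luminescence read. qHTS antagonist mode.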

[19] = qHTS assay to identify small molecule agonists of the estrogen related receptor signaling pathway with the pleiotropic PPARgamma coactivator (PGC) (AID 1224823); note: potency is the fitted concentration of half-maximal effect
Method in brief: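 Luminescence readout (One-Glo, 30 min RT) from PGC/ERR cell line treated 18 h at 37 C with pin-tool-delivered DMSO compound solutions; cells plated 6 h before dosing. Quantitative HTS format.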

[20] = qHTS assay to identify small molecule antagonists of the estrogen related receptor (ERR) signaling pathway (AID 1224819)
Method in brief: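 Seed ERR cells 2,000/well; rest 6 h at 37 C/5% CO2; pin compounds in DMSO; incubate 18 h at 37 C; add One-Glo; wait 30 min at room temperature; measure luminescence.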

Measured: Potency

CCCCCC/C=C/CCCCCCCC(=O)O
inactive and 71 µM (active): [7]
not listed: [13] | [14] | [15] | [16] | [17] | [18] | [19] | [20]
inactive: all other assays above

O=C(Cl)c1c(Cl)c(Cl)c(C(=O)Cl)c(Cl)c1Cl
not listed: [10] | [15] | [16] | [17] | [18] | [19] | [20]
inactive: all other assays above

O=C(Oc1ccccc1)c1ccc(O)cc1
inactive: [1] | [2] | [3] | [4] | [6] | [8] | [9] | [12]
active: [5] 19.4 µM and 30.6 µM | [7] 35.8 µM and 35.6 µM

NS(=O)(=O)c1cc2c(cc1Cl)NC=NS2(=O)=O
not listed: [11] | [12] | [13] | [14] | [17] | [18] | [19] | [20]
inactive: all other assays above

C[C@@H]1O[C@@H](OC[C@H]2O[C@@H](Oc3c(-c4ccc(O)c(O)c4)oc4cc(O)cc(O)c4c3=O)[C@H](O)[C@@H](O)[C@@H]2O)[C@H](O)[C@H](O)[C@H]1O
not listed: [13] | [14] | [15] | [16] | [17] | [18] | [19] | [20]
inactive: all other assays above

ClC1=C(Cl)C(Cl)(Cl)C(Cl)=C1Cl
inactive and 68.6 µM (active): [5]
not listed: [10] | [14] | [15] | [16] | [17] | [18] | [19] | [20]
inactive: all other assays above

C=C(C)C(=O)OCCCCCCCCCCCC
not listed: [15] | [16] | [17] | [18] | [19] | [20]
inactive: all other assays above

CCCCC(CC)C(=O)OCCOCCOCCOC(=O)C(CC)CCCC (centres undefined)
not listed: [14] | [15] | [16] | [17] | [18] | [19] | [20]
inactive: all other assays above

Cc1cc(O)c2c(c1)C(=O)c1cc(O)cc(O)c1C2=O
active: [5] 9.47 µM | [6] 27.3 µM | [7] 34.8 µM and 31.7 µM | [11] 48.6 µM
not listed: [8] | [10] | [14] | [15] | [16] | [20]
inactive: all other assays above

Cc1cc(=O)[nH]c(C(C)C)n1
not listed: [10] | [14] | [15] | [16] | [17] | [18] | [19] | [20]
inactive: all other assays above

Oc1ccc(OCc2ccccc2)cc1
inactive: [1] | [2] | [3] | [4] | [6] | [8] | [9] | [10] | [12]
4.24 µM (active) and inactive: [5]
active: [7] 31.1 µM and 17.4 µM | [11] 23.8 µM

CC(C)NCC(O)COc1cccc2ccccc12 (centres undefined)
inactive: [1] | [2] | [3] | [4] | [5] | [15] | [16] | [6] | [9] | [10] | [11]

CC(=O)Nc1ccc(C(=O)O)cc1
inactive: [1] | [2] | [3] | [4] | [5] | [6] | [7] | [8] | [9] | [11] | [12]

c1ccc2[nH]cnc2c1
inactive: [1] | [2] | [3] | [4] | [5] | [6] | [7] | [8] | [9] | [10] | [11]

CCCCCCC(C)(C)S
inactive: [1] | [2] | [3] | [4] | [5] | [6] | [7] | [8] | [9] | [11]

CCCCC(CC)COC(=O)/C=C\C(=O)OCC(CC)CCCC (centres undefined)
active: [11] 61.1 µM
not listed: [14] | [15] | [16] | [17] | [18] | [19] | [20]
inactive: all other assays above

O=c1c(-c2ccc(O)cc2)coc2cc(O)ccc12
active: [5] 2.41 µM and 12.2 µM | [17] 15.5 µM | [19] 20.3 µM | [7] 24.9 µM and 12.6 µM | [11] 15.2 µM and 10.9 µM
not listed: [8] | [10] | [14]
inactive: all other assays above

C=C(C)C(=O)OCCC[Si](OC)(OC)OC
inactive: [1] | [2] | [3] | [4] | [5] | [6] | [7] | [8] | [9] | [12]

Cc1ccc(N)c(S(=O)(=O)O)c1
inactive: [1] | [2] | [3] | [4] | [5] | [6] | [7] | [8] | [9] | [12]
